9 compounds from PubChem BioAssay can be followed below.

The target of experiment [1] is Albumin (Bos taurus) (UniProt P02769). In words: bovine serum albumin binders on microarray, profiling panel, artefact control for SMM control protein annotation, biochemical, small-molecule microarray, Alexa647 label, 635/667 nm fluorescence (AID 1118).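 Further: score merges 667 nm emission intensity and signal-to-noise per printed compound spot.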 To be noted: BSA-A647 binding, fluorescence 635 nm, higher = more signal.
Sequence of Albumin (Bos taurus) (P02769 whole entry, looked up): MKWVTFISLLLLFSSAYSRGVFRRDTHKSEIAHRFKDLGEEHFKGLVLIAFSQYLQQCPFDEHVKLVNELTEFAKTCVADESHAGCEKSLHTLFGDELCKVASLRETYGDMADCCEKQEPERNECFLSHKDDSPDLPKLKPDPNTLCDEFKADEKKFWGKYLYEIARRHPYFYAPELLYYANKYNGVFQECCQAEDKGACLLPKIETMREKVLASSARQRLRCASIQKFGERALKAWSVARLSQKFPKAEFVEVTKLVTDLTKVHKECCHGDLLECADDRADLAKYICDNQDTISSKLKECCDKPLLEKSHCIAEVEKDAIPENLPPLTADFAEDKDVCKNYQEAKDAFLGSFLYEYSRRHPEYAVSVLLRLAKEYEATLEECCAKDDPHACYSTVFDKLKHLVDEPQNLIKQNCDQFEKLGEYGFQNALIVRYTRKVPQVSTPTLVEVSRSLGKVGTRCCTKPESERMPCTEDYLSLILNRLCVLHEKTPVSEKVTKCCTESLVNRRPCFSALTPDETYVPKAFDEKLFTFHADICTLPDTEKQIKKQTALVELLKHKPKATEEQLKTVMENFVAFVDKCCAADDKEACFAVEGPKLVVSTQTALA
The nature of experiment [2]: small-molecule microarray binders of probe aXIP, primary screen, biochemical, NeuroSMM set, 635/667 nm fluorescence (AID 1119).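 Further: probe is the protein aXip251-270 applied at 1 µg/mL to compound-printed slides; binding of probe to printed compounds measured as 667 nm fluorescence plus signal to noise.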 The settings on record: higher = more signal, called active from +8 up or from −8 down.
Experiment [3] can be described thus: small-molecule binders of probe aNOTCH3, primary screen, biochemical, small-molecule microarray, 635/667 nm fluorescence (AID 1120).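 Further: probe is a biotin-tagged antibody raised against NOTCH3 rather than NOTCH3 protein; score merges spot fluorescence near 667 nm with spot signal to noise.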 To be noted: higher = more signal.
The nature of experiment [4]: small-molecule binders of probe aNOTCH2, primary screen, biochemical, small-molecule microarray, 635/667 nm fluorescence (AID 1121).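 Further: score merges feature fluorescence read at 667 nm with its signal to noise.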 The settings on record: higher = more signal.
The target of experiment [5] is Carbonic anhydrase 2 (Homo sapiens) (UniProt P00918). Nature of the experiment: CAII small-molecule binders, profiling panel, biochemical, small-molecule microarray, Alexa647-labelled CAII (AID 1122). To be noted: CAII-A647 binding fluorescence, higher = more signal.
Experiment [6] can be described thus: COS7 lysate on small-molecule microarray, probe aHis, 635 nm (AID 1123).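 Further: z-score combines 667nm fluorescence intensity with signal-to-noise per printed compound spot.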 To be noted: COS7 cell lysate, fluorescence, higher = more signal.
Experiment [7] is described as follows: compound binding in COS7 lysate, probe aLAP1, primary screen, cell lysate, small-molecule microarray (AID 1124).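 Further: lysate comes from COS7 cells expressing LAP1 and is applied at 0.3 µg/mL; score merges spot fluorescence near 667 nm with signal-to-noise over triplicate slides.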 The settings on record: probe aLAP1, fluorescence, higher = more signal.
In experiment [8] the test system is Sam68 (KHDRBS1). Nature of the experiment: Sam68 small-molecule binders, primary screen, biochemical, small-molecule microarray, 635 nm fluorescence (AID 1125).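 Further: score merges 667 nm channel intensity with signal to noise over triplicate slides.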 To be noted: small-molecule microarray binding, higher = more signal.
The test system of experiment [9] is Chordin-like protein 2 (CHRDL2). In words: CHRDL2 small-molecule binders, primary screen, biochemical, small-molecule microarray, 635 nm fluorescence (AID 1126).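 Further: printed compound slides probed with Chrdl2 protein at 4 µg/mL for 1 h at 4 C; score merges 667 nm emission intensity with signal to noise over three replicate slides.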 The settings on record: small-molecule microarray binding, fluorescence 635 nm; higher = more signal.
The target in experiment [10] is Concanavalin-A (Canavalia ensiformis) (UniProt P02866). In words: ConA small-molecule binders, primary screen, artefact control for SMM control protein annotation, biochemical, small-molecule microarray, Alexa647 label, 635 nm (AID 1127).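 Further: z combines 667 nm emission intensity with signal-to-noise across three replicate slides.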 To be noted: ConA-A647 binding fluorescence, higher = more signal.
Sequence of Concanavalin-A (Canavalia ensiformis) (P02866 whole entry, looked up): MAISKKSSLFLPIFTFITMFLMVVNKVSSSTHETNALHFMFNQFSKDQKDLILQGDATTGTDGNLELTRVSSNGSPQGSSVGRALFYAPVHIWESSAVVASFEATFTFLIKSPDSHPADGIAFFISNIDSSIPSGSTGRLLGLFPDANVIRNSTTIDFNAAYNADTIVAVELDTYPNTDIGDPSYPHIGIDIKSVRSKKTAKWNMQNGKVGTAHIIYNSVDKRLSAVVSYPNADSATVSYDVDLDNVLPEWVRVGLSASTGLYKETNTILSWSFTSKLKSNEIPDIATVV
Experiment [11] in a line: anti-His antibody binders, primary screen, artefact control for SMM control protein annotation, biochemical, small-molecule microarray, 635 nm fluorescence (AID 1128).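 Further: score merges feature fluorescence with signal-to-noise for each printed compound spot.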 To be noted: anti-His Alexa647 antibody binding, higher = more signal.
Experiment [12] concerns Human papillomavirus type 1a E7 protein (residues 1-88). Nature of the experiment: HPV1a E7 small-molecule binders, primary screen, biochemical, small-molecule microarray, residues 1-88, 635 nm (AID 1129). The settings on record: small-molecule microarray binding, fluorescence 635 nm; higher = more signal.
The target in experiment [13] is Focal adhesion kinase 1 (Homo sapiens) (UniProt Q05397). In words: small-molecule microarray binders of FAK, primary screen, biochemical, 635/667 nm fluorescence, BSA, DTT (AID 1130).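 Further: composite of spot emission at 667 nm and signal to noise over triplicate slides.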 To be noted: PTK2 binding, 635 nm fluorescence, higher = more signal.
Sequence of Focal adhesion kinase 1 (Homo sapiens) (Q05397 whole entry, looked up): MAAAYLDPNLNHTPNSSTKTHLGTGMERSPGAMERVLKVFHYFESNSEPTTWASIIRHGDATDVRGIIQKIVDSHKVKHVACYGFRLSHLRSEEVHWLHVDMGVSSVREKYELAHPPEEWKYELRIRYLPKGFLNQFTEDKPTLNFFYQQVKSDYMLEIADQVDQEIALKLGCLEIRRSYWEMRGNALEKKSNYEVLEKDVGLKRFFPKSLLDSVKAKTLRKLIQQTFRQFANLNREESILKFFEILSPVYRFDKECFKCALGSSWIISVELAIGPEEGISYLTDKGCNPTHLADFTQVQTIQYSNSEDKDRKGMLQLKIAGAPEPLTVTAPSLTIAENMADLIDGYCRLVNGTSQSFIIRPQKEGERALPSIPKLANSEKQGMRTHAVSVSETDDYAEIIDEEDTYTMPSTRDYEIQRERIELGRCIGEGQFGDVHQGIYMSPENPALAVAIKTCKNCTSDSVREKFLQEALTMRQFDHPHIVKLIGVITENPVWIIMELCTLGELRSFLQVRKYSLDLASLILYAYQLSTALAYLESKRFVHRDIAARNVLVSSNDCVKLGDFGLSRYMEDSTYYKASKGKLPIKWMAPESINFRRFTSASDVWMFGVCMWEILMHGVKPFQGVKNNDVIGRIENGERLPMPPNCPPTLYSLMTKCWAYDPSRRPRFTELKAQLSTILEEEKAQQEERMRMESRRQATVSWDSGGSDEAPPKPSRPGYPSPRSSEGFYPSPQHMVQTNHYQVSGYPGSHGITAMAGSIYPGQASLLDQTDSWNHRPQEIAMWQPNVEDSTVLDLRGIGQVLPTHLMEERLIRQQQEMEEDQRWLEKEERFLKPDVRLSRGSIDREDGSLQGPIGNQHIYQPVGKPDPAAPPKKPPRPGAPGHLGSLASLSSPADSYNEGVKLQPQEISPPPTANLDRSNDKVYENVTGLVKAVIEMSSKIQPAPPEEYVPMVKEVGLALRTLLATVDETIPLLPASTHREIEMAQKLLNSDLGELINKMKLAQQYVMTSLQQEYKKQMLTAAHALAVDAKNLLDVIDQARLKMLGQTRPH
Experiment [14] concerns Fibrinogen (Alexa647-labelled). In words: fibrinogen binders on compound microarrays, profiling panel, artefact control for SMM control-protein annotation, biochemical, small-molecule microarray, 635/667 nm fluorescence (AID 1131).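 Further: z-score merges 667 nm fluorescence with per-spot signal-to-noise over triplicate slides.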 The settings on record: fibrinogen-A647 binding fluorescence, higher = more signal.
Experiment [15] addresses Follistatin (Homo sapiens) (UniProt P19883). In words: follistatin binders on small-molecule microarrays, primary screen, biochemical, small-molecule microarray, 635/667 nm fluorescence (AID 1132). To be noted: FST binding, 635 nm fluorescence, higher = more signal.
Experiment [16] deals with Fibroblast growth factor 2 (Homo sapiens) (UniProt P09038). Nature of the experiment: FGF2 binders on small-molecule microarrays, primary screen, biochemical, small-molecule microarray, 635/667 nm fluorescence (AID 1133). The settings on record: small-molecule microarray binding, FGF2, fluorescence 635/667; higher = more signal.
Sequence of Fibroblast growth factor 2 (Homo sapiens) (P09038 whole entry, looked up): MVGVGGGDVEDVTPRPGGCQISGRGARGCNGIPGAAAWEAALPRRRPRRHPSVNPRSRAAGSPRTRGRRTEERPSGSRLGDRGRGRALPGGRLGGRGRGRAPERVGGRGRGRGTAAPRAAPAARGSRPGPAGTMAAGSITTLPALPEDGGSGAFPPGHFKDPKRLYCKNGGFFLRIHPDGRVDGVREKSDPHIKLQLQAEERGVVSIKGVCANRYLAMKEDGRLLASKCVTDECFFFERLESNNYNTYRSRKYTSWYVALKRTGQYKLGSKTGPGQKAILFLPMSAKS
A short description of experiment [17]: mitochondrial membrane potential change in A549 cells, profiling panel, cell-based, JC-1 fluorescence, basal, 24 h, 100 nL (AID 1138).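 Further: A549 lung adenocarcinoma cells under basal conditions with no added stimulus; test concentration not given here.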 The settings on record: higher = more signal.
Experiment [18] has as its system Lefty1. Nature of the experiment: Lefty1 binders on small-molecule microarrays, primary screen, biochemical, small-molecule microarray, 635/667 nm fluorescence (AID 1139). To be noted: small-molecule microarray binding, fluorescence 635/667; higher = more signal.
For experiment [19], the system named is wheat germ agglutinin (Triticum aestivum), Alexa647-labelled. Nature of the experiment: wheat germ agglutinin binders on compound microarrays, profiling panel, artefact control for SMM control-protein annotation, biochemical, small-molecule microarray, 635/667 nm fluorescence (AID 1140).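 Further: score merges 667 nm feature emission with signal to noise over triplicate slides.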 The settings on record: WGA-A647 binding, 635 nm fluorescence, higher = more signal.

The target of experiment [20] is Luciferin 4-monooxygenase (Photinus pyralis) (UniProt P08659). In words: firefly luciferase enzyme inhibitors, primary screen, biochemical, luminescence, purified enzyme, 2006 set (AID 1141).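 Further: cell-free assay with purified firefly luciferase at 100 ng per well in PBS; test concentration not given here.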 The settings on record: SteadyGlo luminescence, 30 min, higher = more signal, called active from +8 up or from −8 down.
Sequence of Luciferin 4-monooxygenase (Photinus pyralis) (P08659 whole entry, looked up): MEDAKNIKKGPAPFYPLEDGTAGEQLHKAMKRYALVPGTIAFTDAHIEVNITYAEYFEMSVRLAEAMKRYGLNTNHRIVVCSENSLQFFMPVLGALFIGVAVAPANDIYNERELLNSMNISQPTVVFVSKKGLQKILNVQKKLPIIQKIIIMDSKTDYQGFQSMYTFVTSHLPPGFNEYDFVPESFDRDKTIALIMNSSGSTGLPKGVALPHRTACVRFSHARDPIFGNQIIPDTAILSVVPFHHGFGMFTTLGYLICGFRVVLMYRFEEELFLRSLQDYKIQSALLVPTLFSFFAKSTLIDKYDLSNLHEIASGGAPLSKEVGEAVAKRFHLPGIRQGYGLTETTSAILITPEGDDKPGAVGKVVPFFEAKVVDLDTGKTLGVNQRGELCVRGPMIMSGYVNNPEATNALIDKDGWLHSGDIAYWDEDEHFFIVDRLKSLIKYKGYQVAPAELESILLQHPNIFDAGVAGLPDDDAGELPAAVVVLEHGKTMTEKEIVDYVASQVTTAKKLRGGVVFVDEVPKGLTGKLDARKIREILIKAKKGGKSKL

Active and inactive are the calls of the source.

Sequence of Follistatin (Homo sapiens) (P19883 whole entry, looked up): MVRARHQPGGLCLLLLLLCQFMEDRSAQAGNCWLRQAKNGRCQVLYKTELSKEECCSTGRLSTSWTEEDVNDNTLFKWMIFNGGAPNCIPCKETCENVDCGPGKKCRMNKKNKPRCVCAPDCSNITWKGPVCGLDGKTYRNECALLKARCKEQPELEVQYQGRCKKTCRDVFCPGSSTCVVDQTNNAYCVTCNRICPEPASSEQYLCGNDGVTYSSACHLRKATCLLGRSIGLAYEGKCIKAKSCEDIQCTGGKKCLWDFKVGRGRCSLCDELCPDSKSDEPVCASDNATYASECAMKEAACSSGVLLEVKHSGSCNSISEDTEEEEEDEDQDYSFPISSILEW

Turning to `O=C1C2C=CC(C(O)c3cccc(O)c3)N(Nc3ccc([N+](=O)[O-])cc3)C2C(=O)N1c1ccccc1` (stereo not given), the composite z-score in experiment [1] is 0.477; in experiment [3], 0.0116; in experiment [4] it was -0.0703; in experiment [5], 0.788; in experiment [6], 0.762; in experiment [7], 0.153. The composite z-score is 0.821 in experiment [8]; -0.264 in [9]; 0.41 in [10]; 1.18 in [11]; 0.785 in experiment [12]; 0.264 in [13]. For the same compound, the composite z-score was 0.578 in [14]; 0.418 in experiment [15]; 0.526 in [16]; 0.292 in experiment [18]; 0.0289 in experiment [19]. Moreover, the composite Z-score in [2] is -0.335 (inactive). Besides, the z-score in [17] was -1.15; in experiment [20], 0.931 (inactive).

On to `O=C1OCCC=C[C@H]2OC34C=CCN(Cn5nnc6ccccc65)C(=O)[C@H]3N(CCCO)C(=O)[C@@H]4C12` (stereo not given in full), for which the composite z-score in experiment [1] is -0.841; in experiment [3], -0.353; in experiment [4], -0.13; in experiment [5] it was 0.0109; in [6], -1.05; in experiment [7] it was 1.45. Also, the composite z-score was -0.674 in experiment [8]; -0.433 in experiment [9]; -1.2 in experiment [10]; -0.0275 in [11]; -1.46 in experiment [12]; -0.519 in [13]. Moreover, the composite z-score in [14] is -0.975; in [15] it was -0.676; in experiment [16], -0.446; in experiment [18], -0.935; in experiment [19], -0.0152. Moreover, the composite Z-score in [2] was -0.0287 (inactive). Also, the z-score in [17] is -0.9; in [20], 0.0251 (inactive).

For the compound `NCCCCCCNC(=O)[C@@H]1C[C@@H]2C(=O)N[C@@H](CCCCN)C(=O)N2[C@@H]1c1ccc(O)cc1`, the composite z-score in [1] is -1.58; in [3], -0.0431; in experiment [4], -0.0386; in experiment [5], 0.782; in experiment [6], 1.68; in experiment [7], 1.18. Further, the composite z-score was found to be 0.762 in experiment [8]; 0.667 in experiment [9]; 0.0619 in [10]; 1.91 in [11]; 0.153 in experiment [12]; 0.353 in experiment [13]. Moreover, the composite z-score in [14] is -1.97; in [15] it was 0.998; in [16], 1; in experiment [18], 0.731; in experiment [19], 0.961. In experiment [2], the composite Z-score is 1.7 (inactive). The z-score is -0.903 in experiment [17] and 0.715 (inactive) in experiment [20].

As for `C=CC[C@@H](OC(=O)Nc1ccc(SC)cc1)c1ccc(O)c(F)c1`, the composite z-score in experiment [1] was -0.102; in experiment [3], -0.0647; in experiment [4] it was -0.114; in [5] it was 0.643; in [6], 0.527; in experiment [7], 0.341. The composite z-score in experiment [8] was 0.152; in experiment [9], 0.268; in experiment [10], -0.0538; in [11], 2.11; in [12], 0.57; in [13] it was 0.274. Also, the composite z-score in experiment [14] was 0.221; in [15], 1.06; in experiment [16], 1.11; in experiment [18], 0.394; in experiment [19] it was 0.904. The composite Z-score in experiment [2] is 0.452 (inactive). The z-score is -1.12 in experiment [17] and -3.58 (inactive) in [20].

For `Cc1ccc(S[C@]2(C(=O)NCCN3CCOCC3)CC(=O)N(Cc3ccccc3Cl)[C@@H]2c2ccc(CO)cc2I)cc1`, the composite z-score was 0.243 in experiment [1]; 0.0226 in experiment [3]; 0.584 in [4]; 0.805 in experiment [5]; 2.75 in experiment [6]; 1.49 in [7]. In addition, the composite z-score in experiment [8] is 0.653; in experiment [9], -0.35; in [10], -0.763; in [11], -0.882; in [12] it was -0.227; in experiment [13], 1.09. Also, the composite z-score is -0.646 in experiment [14]; -0.349 in experiment [15]; 0.388 in experiment [16]; -1.57 in [18]; 0.498 in experiment [19]. Further, the composite Z-score in experiment [2] is 0.555 (inactive). For the same compound, the values for the z-score in experiment [17] and in experiment [20] were 1.08 and -0.43 (inactive), respectively.

For `CCOC(=O)C[C@H]1[C@H](OC(=O)c2cc3ccccc3oc2=O)[C@@H](NC(=O)c2ccc3ccccc3n2)c2cc(OCCCO)ccc2N1C(=O)Cc1ccc(OC)cc1`, the composite z-score in experiment [1] was 0.463; in [3] it was 0.127; in experiment [4] it was -0.0878; in experiment [5], 0.356; in experiment [6] it was 0.219; in experiment [7], -0.0863. The composite z-score in [8] was determined as 1.22; in experiment [9], 0.368; in [10] it was 1.05; in experiment [11], 0.357; in experiment [12], 1.18; in [13], 0.277. The composite z-score amounted to 0.953 in experiment [14]; 1.06 in experiment [15]; 0.509 in experiment [16]; 1.06 in experiment [18]; 0.275 in [19]. For the same compound, the composite Z-score in [2] is 0.35 (inactive). In addition, the z-score in [17] was 0.57; in [20], 0.798 (inactive).

In the case of `O=C1N(CCS(=O)(=O)c2ccccc2)c2ccccc2[C@H]2OC(c3ccc(OCCCO)cc3)=N[C@@]12Cc1ccccc1`, the composite z-score is -0.154 in experiment [1]; 0.146 in [3]; 0.087 in experiment [4]; 0.555 in [5]; 2.93 in experiment [6]; 0.991 in [7]. Also, the composite z-score is 1.29 in experiment [8]; 1.4 in experiment [9]; 1.14 in [10]; 2.15 in experiment [11]; 0.936 in experiment [12]; 0.548 in [13]. Further, the composite z-score in experiment [14] worked out at 0.587; in experiment [15], 1.54; in [16] it was 1.75; in [18] it was 0.476; in experiment [19] it was 0.943. Besides, in experiment [2], the composite Z-score is 1.47 (inactive). Also, the figures for the z-score in experiment [17] and in [20] were 1.08 and -8.53 (active), respectively.

On to `C=C(C(=O)CC[C@H](OC(=O)c1ccccc1-c1ccccc1C(=O)O)c1cccc(OCCO)c1)C(C)C`, for which the composite z-score in [1] is 0.688; in [3], -0.185; in [4] it was -0.162; in experiment [5], 0.696; in experiment [6] it was 0.715; in experiment [7], 0.2. Moreover, the composite z-score was -0.192 in experiment [8]; -0.0748 in experiment [9]; 0.0561 in experiment [10]; 0.0001 in [11]; -0.399 in experiment [12]; 0.0444 in experiment [13]. Besides, the composite z-score in experiment [14] came out at 0.0591; in [15] it was 0.319; in [16], 0.85; in [18], 0.485; in experiment [19], 0.36. The composite Z-score in [2] was -0.302 (inactive). Further, the z-score was -0.697 in [17] and -0.373 (inactive) in experiment [20].

On to `COC(=O)[C@]1(CCS(=O)(=O)c2ccccc2)N=C(c2ccc(OCCCO)cc2)O[C@@H]1c1ccccc1N=[N+]=[N-]`, for which the composite z-score in [1] is -0.325; in experiment [3], 0.359; in [4] it was 0.142; in [5], 0.78; in experiment [6], 2.93; in experiment [7] it was 0.612. For the same compound, the composite z-score is 1.29 in [8]; 0.412 in [9]; 1.19 in experiment [10]; 3.54 in [11]; 1.27 in [12]; 0.263 in experiment [13]. In addition, the composite z-score in experiment [14] amounted to 0.906; in [15], 1.39; in experiment [16], 1.75; in experiment [18], 0.387; in experiment [19], 1.09. Further, the composite Z-score in experiment [2] was 0.0652 (inactive). The z-score in experiment [17] is -0.447; in experiment [20] it was -1.32 (inactive).
